Results reported in PubChem BioAssay AID1240 (Sanford-Burnham Center for Chemical Genomics, 2008).
The whole screen tested about 50,000 compounds, of which about 800 (1.6%) showed an effect of 50% or more. Only a selection was taken, and strong results are over-represented in it overall.

These compounds were tested against Bcl-2-like protein 10 (Homo sapiens) (UniProt Q9HD36) (assay: Phenotype converters, Bcl-B/TR3 peptide binding displacement, primary biochemical FP (AID 1240;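 further: 0% = Bcl-B with tracer peptide and DMSO and 100% = tracer peptide lacking Bcl-B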)). Settings: GST-Bcl-B / FITC-TR3 peptide fluorescence polarization; stronger effect = higher value; compound at 3.75 mg/L.
Chain of Bcl-2-like protein 10 (Homo sapiens) (Q9HD36 whole entry, looked up): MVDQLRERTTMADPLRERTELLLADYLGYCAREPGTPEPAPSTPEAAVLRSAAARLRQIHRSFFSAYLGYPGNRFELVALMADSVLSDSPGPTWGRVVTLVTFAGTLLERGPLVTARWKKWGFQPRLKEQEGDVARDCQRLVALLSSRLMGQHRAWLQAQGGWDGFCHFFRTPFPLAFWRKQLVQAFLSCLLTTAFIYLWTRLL
With O=C(COc1ccccc1Cl)N1CCN(c2ccc([N+](=O)[O-])cc2)CC1 the displacement was -3.3%.
With COc1ccccc1/C=C1/SC(=Nc2ccc(F)cc2)NC1=O the displacement was 161%.
Work on Cc1ccc2c(c1)NC(c1ccc(Cl)cc1Cl)C1=C(CC(C)(C)CC1=O)N2 (stereo unspecified) yielded a displacement of 13.5%.
CCN1C(=O)c2cccc3c(NC(=O)c4ccc(Cl)s4)ccc1c23 gave a displacement of 11.6%.
COc1ccc(-c2nc3ccccc3o2)cc1NC(=O)c1cc2ccccc2cc1OC gave a displacement of -8.6%.
CCCCOc1ccc(C(=O)O/N=C2/CCc3cc(OC)ccc32)cc1 showed a displacement of 2%.
With Cc1ccc(OCCOc2ccc(Br)cc2C=C2C(=O)NC(=S)NC2=O)cc1 the displacement was -23.5%.
O=C(CSc1ncn[nH]1)c1ccc(Br)cc1 gave a displacement of 8.5%.
Cc1cccn2c(=O)c(/C=N/NC(=O)c3ccccc3O)c(N3CCCCC3)nc12 was tested, and the displacement was 130%.
In the case of O=C(O)c1cc(S(=O)(=O)N2CCCCC2)ccc1O, the displacement is reported as -1.5%.
With CCOC(=O)C1=C(C)N=c2s/c(=C\c3ccc(OC)cc3)c(=O)n2C1c1ccc(OC)cc1 (stereo unspecified) the displacement was -5.7%.
For N#Cc1c(/N=C\c2ccc(N3CCCCC3)c([N+](=O)[O-])c2)sc2c1CCCC2, the displacement was -5.3%.
Compound CC1=C(C(=O)OC2CCCCC2)C(c2ccc(N(C)C)cc2)NC(=O)N1 (stereo unspecified) has a displacement of 99.1%.
Work on O=C(Nc1cc(Cl)cc(Cl)c1)c1ccc(-c2ccc([N+](=O)[O-])cc2)o1 yielded a displacement of 5.1%.
Compound COc1cccc(C2C(C(=O)Nc3ccccc3)=C(C)N=c3s/c(=C\c4ccncc4)c(=O)n32)c1 (stereo unspecified) has a displacement of 9.6%.
Compound CCCC1CCc2nc3ccccc3c(C(=O)O)c2C1 (stereo unspecified) has a displacement of -10.4%.
In the case of O=C(CCCN1C(=O)/C(=C\c2cccs2)SC1=S)Nc1nc2ccccc2s1, the displacement is reported as 12.7%.
Compound O=C(NCc1cccs1)c1cc2n(n1)C(C(F)(F)F)CC(c1cccs1)N2 (stereo unspecified) has a displacement of 0%.
In the case of CC(=O)Nc1ccc(S(=O)(=O)Nc2ccccc2Br)cc1, the displacement is reported as -2.9%.
Compound CN1CCN(C(=O)CCN2C(=O)c3cccc4cccc(c34)C2=O)CC1 has a displacement of 18.2%.
N#C/C(=C\c1cccc(F)c1)c1nc(-c2ccc([N+](=O)[O-])cc2)cs1 was tested, and the displacement was 8.5%.
Compound O=C1Nc2ccc(Br)c3cccc1c23 has a displacement of 15.9%.
Compound O=C(O)CCN1C(=O)/C(=C/c2ccc(-c3ccc([N+](=O)[O-])cc3)o2)SC1=S has a displacement of -59.7%.
In the case of O=C(Nc1ccc2oc(-c3cccnc3)nc2c1)c1cccc(OCc2ccccc2)c1, the displacement is reported as 11%.
Work on O=C1c2cccc([N+](=O)[O-])c2C(=O)N1c1ccncc1 yielded a displacement of -2.3%.
Compound Cc1ccc(-c2nc(N/N=C/c3ccccc3O)c3ccccc3n2)cc1 has a displacement of 76.2%.
CCN(CC)CCCCOc1ccc(Cl)c(C)c1 was tested, and the displacement was -10.7%.
CSc1ccc(/C=N/S(=O)(=O)CCc2ccccc2)cc1 was tested, and the displacement was -7.7%.
With Cc1nc(C)c(/C(O)=C/c2nc3ccccc3[nH]c2=O)o1 the displacement was -8.5%.
Work on O=C(O)CCC(=O)Nc1ccc(F)cc1 yielded a displacement of -7.3%.
With CCOC(=O)c1c(-c2ccccc2)oc2ccc(OC(=O)c3ccc(OC)c(OC)c3)cc12 the displacement was 8.8%.
Clc1ccc(-c2ccc(/C=C\c3nc4ccccc4o3)o2)cc1 showed a displacement of 95.3%.
COc1cc(/C=C(\C#N)c2nc(-c3ccc(-c4ccccc4)cc3)cs2)ccc1O gave a displacement of 112%.
Cc1cc(Cl)ccc1OCC(=O)Nc1sc(C)c(C)c1C(N)=O showed a displacement of 79.1%.
COc1ccc(C(=O)Nc2ccccc2C(=O)NCCCn2ccnc2)cc1 gave a displacement of 11.9%.
Work on COc1cc([N+](=O)[O-])ccc1-c1ccc(/C=C2\C(=O)NC(=O)N(c3ccc(Cl)cc3)C2=O)o1 yielded a displacement of 14%.
COc1ccccc1OCCOc1ccc(/C=C2/C(=O)NC(=O)N(c3ccccc3C)C2=O)cc1OC gave a displacement of 76.2%.
COc1ccc(CN2CCN(C(=O)c3ccc(F)cc3)CC2)cc1Br was tested, and the displacement was 8.4%.
CN1C(=O)C(=Cc2cn(CC(=O)Nc3ccccc3)c3ccccc23)C(=O)N(C)C1=O gave a displacement of -6.8%.
For O=C1/C(=C\Nc2ccc3c(c2)OCO3)CCc2ccccc21, the displacement was 48.1%.
COc1ccc(-c2cc(-c3ccc(Br)cc3)nc(N)c2C#N)cc1 showed a displacement of 70.6%.
Cc1ccc2c(c1)c(-c1ccccc1)c(-c1ccccc1)n2CC(O)CN1C(=O)CSC1=O (stereo unspecified) showed a displacement of 11.4%.
O=C(/C=C\Nc1ccc(Br)cn1)c1ccc(Cl)cc1 gave a displacement of 61.9%.
Cc1ccc(NC(=O)/C=C/c2ccccc2)cc1 was tested, and the displacement was -3.5%.
Compound O=C(O/C(=C/c1nccn1Cc1ccc(Cl)cc1)c1ccccc1)c1ccccc1 has a displacement of -1.2%.
Compound Cc1ccc2nsnc2c1NC(=O)c1ccc(Br)o1 has a displacement of 15.6%.
In the case of COc1cccc(C2NC(=O)NC(C)=C2C(=O)Nc2ccccc2C)c1 (stereo unspecified), the displacement is reported as 4.3%.
Cc1ccc(C(=O)Nn2c(O)c(C3=c4ccccc4=NC3=O)sc2=S)cc1 gave a displacement of -18.6%.
Compound CCOC(=O)C1=C(N)Oc2c(ccc3ccccc23)C1c1ccc(OC)cc1 (stereo unspecified) has a displacement of 108%.
COc1cc(/C=C2/SC(NC(C)=O)=NC2=O)cc(OC)c1OC showed a displacement of 31.2%.
With CCN(CC)c1ccc(NC(=O)COc2ccc(OC)cc2)cc1 the displacement was -5%.
In the case of Cc1onc(-c2c(Cl)cccc2Cl)c1C(=O)N1CCN(Cc2ccccc2)CC1, the displacement is reported as 0.2%.
CCOc1ccc(C=C2C(=O)NC(=O)NC2=O)cc1OCC showed a displacement of 14.1%.
With COc1cc(-c2csc(N)n2)ccc1O the displacement was 15.6%.
Compound Nc1cccc2c1C(=O)c1c(N)cccc1C2=O has a displacement of -4.2%.
Work on CN1CCN(Cc2c(O)ccc3cc(-c4nc5ccccc5[nH]4)c(=O)oc23)CC1 yielded a displacement of 125%.
Compound C=CCNCCCCOc1ccc(Br)cc1 has a displacement of 8.5%.
With CC(C)(C)C1(O)CC(c2ccccc2)=NO1 (stereo unspecified) the displacement was 18.6%.
Cc1cccc(OCCn2cc(/C=C3/SC(=S)N(C)C3=O)c3ccccc32)c1 showed a displacement of 15.1%.
In the case of Cc1cccc(-n2c(CCN3C(=O)c4ccccc4C3=O)nc3ccccc3c2=O)n1, the displacement is reported as -0.9%.
For COc1ccc(/C=C2\SC(=Nc3ccc(O)cc3)NC2=O)cc1OC, the displacement was -6.3%.
With COc1ccccc1/C=C1\C=C(c2ccc(Cl)cc2)OC1=O the displacement was 9.6%.
O=C(Cc1ccc(Br)cc1)Nc1cc([N+](=O)[O-])ccc1Cl was tested, and the displacement was 4.4%.
With Cc1cc(=O)n2cc(Br)ccc2n1 the displacement was 0.1%.
In the case of CCOc1ccc(N2C(=O)NC(=O)/C(=C\c3ccc(-c4ccc([N+](=O)[O-])cc4OC)o3)C2=O)cc1, the displacement is reported as 23%.
Cc1ccc(/C=C/C(=O)Nc2cccc([N+](=O)[O-])c2)o1 was tested, and the displacement was 10.1%.
Work on CCOc1ccc(N2C(=O)NC(=O)/C(=C\c3ccc(-c4ccccc4C(=O)O)o3)C2=O)cc1 yielded a displacement of 14.1%.
NC(=O)c1ccc(NC(=O)C2CCCC2)cc1 showed a displacement of -4%.
COc1ccc(CC(=O)Nc2ccc(Cl)c(C(F)(F)F)c2)cc1OC was tested, and the displacement was 6.1%.
In the case of CCOc1ccc(C(=O)Nc2ccc(O)c(-c3nc4ccccc4s3)c2)cc1Cl, the displacement is reported as 6.3%.
Compound C=CCOc1ccccc1/C=C1\N=C(c2ccc(C)cc2)OC1=O has a displacement of -2.1%.
In the case of O=C1NC(=S)N/C1=C\c1ccc(Oc2ccc([N+](=O)[O-])cn2)cc1, the displacement is reported as 101%.
COc1ccccc1/C=C1/SC(=S)N(Cc2ccccc2)C1=O was tested, and the displacement was 16.7%.
CCOP(=O)(OCC)/C(=C(\NC(=O)c1ccccc1)C(=O)Nc1ccccc1C(F)(F)F)c1ccccc1 was tested, and the displacement was 12.2%.
For Cc1ccccc1OCC(=O)N1CCCc2ccccc21, the displacement was -4.9%.
For COc1ccccc1/C=C1\SC(=S)N(CCC(=O)NNC(=O)c2ccccc2O)C1=O, the displacement was 14.7%.
In the case of COc1ccc(OC)c(/C=C2/C=C(c3ccccc3)OC2=O)c1, the displacement is reported as -24.5%.
In the case of COc1ccccc1N=Cc1c(O)c(C(=O)Nc2ccccc2)cc2ccccc12, the displacement is reported as 105%.
Compound Cc1ccc(N2C(=O)c3ccc(C(=O)Nc4cccc(C)c4C)cc3C2=O)c(C)c1 has a displacement of 6.6%.
COc1ccc2nc(NS(=O)(=O)c3ccc(Cl)cc3)c(Nc3ccc4[nH]c(=O)[nH]c4c3)nc2c1 gave a displacement of -2.9%.
With C=CCN1C(=O)/C(=C\c2ccc(OCc3cccc4ccccc34)cc2)SC1=S the displacement was 87.1%.
In the case of COc1ccc(C(=O)N2CCN(c3cccc(C)c3C)CC2)c(OC)c1, the displacement is reported as -4.4%.
Compound COc1cc(/C=C/c2cc(C(F)(F)F)[nH]c(=O)n2)cc(OC)c1OC has a displacement of 2.7%.
For O=C(c1ccccc1)N1CCN(c2nc(-c3ccccc3)c3cc(Cl)ccc3n2)CC1, the displacement was 10.6%.
O=[N+]([O-])c1ccccc1S(=O)(=O)NCc1ccc2c(c1)OCO2 was tested, and the displacement was -3.4%.
In the case of CC1S/C(=N/N=C/c2ccccc2Cl)NC1=O (stereo unspecified), the displacement is reported as 1.2%.
In the case of COc1ccc(/C(N)=N/OC(=O)c2ccc(Cl)cc2)cc1, the displacement is reported as 83.7%.
With O=C(COc1ccc(Br)cc1)Nc1ccc2nn(-c3ccc(F)cc3)nc2c1 the displacement was 50.3%.
In the case of COc1ccc(N(CC(=O)NC(C)c2ccccc2)S(=O)(=O)c2ccc(C)cc2)c(OC)c1 (stereo unspecified), the displacement is reported as 2.3%.
Work on CCN1C(=O)/C(=C\c2cn(CCOc3ccccc3C)c3ccccc23)SC1=S yielded a displacement of 127%.
COc1cc(C=C2C(=O)N(C)C(=O)N(C)C2=O)ccc1OC(C)c1ccccc1 (stereo unspecified) was tested, and the displacement was 120%.
O=C(O)CSc1nnc2c(n1)[nH]c1ccccc12 gave a displacement of 3.1%.
Work on O=C(CCCN1C(=O)/C(=C\c2cccs2)SC1=S)Nc1ccccc1O yielded a displacement of 10.6%.
Work on O=C(O)/C=C/c1cccc(NS(=O)(=O)c2cccs2)c1 yielded a displacement of -13%.
Work on Cc1c(-c2ccc(Cl)cc2)nc2ccccc2c1C(=O)O yielded a displacement of -6.5%.
In the case of O=C1C2C(c3ccc(Cl)cc3)OC3(C(=O)c4ccccc4C3=O)C2C(=O)N1c1ccc(F)c([N+](=O)[O-])c1 (stereo unspecified), the displacement is reported as 5.6%.
For NC(=O)c1ccccc1N=Cc1cc(Cl)cc(Cl)c1O, the displacement was -7.2%.
Work on O=C(CSc1nc2ccccc2[nH]1)N/N=C/c1cccc(Cl)c1Cl yielded a displacement of -5.4%.
CN(C)/C=C1\C=C2C(=O)c3ccccc3N2C1=O was tested, and the displacement was 162%.
COc1ccc(C2Nc3ccccc3NC3=C2C(=O)CC(c2ccccc2)C3)c(OC)c1 (stereo unspecified) was tested, and the displacement was 5.9%.
Cc1ccc(OCC(=O)NN)c(Br)c1 was tested, and the displacement was -6.5%.
With COc1ccc(C2Nc3ccccc3C(=O)N2Cc2ccco2)cc1COc1c(C)cccc1C (stereo unspecified) the displacement was -10.4%.
Work on Cc1ccc(-n2nc3cc(C)c(NC(=O)c4cccc(C)c4)cc3n2)cc1 yielded a displacement of 85.1%.
For CCOC(=O)c1ccc(-n2c(C)cc(C=C3C(=O)c4ccccc4C3=O)c2C)cc1, the displacement was 11.9%.
In the case of O=C(NNC(=O)c1cc([N+](=O)[O-])ccc1Cl)c1ccc([N+](=O)[O-])cc1, the displacement is reported as -4.8%.
In the case of CC(C)C1=NN2C(=N)/C(=C/c3cc(Cl)ccc3OCc3ccccc3)C(=O)N=C2S1, the displacement is reported as -7.4%.
